# Assay results from PubChem BioAssay AID651947 (Broad Institute, 2012).
# Entries with a potency or affinity are not part of this list. Results filed as inconclusive are left out. Activity calls are given as the source filed them.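 Rule for the calls: active = luminescence drop in HepG2 cells whose fitted half-effect dose is at most twice the top valid dose; inconclusive = flat curve with 30 to 70% signal loss, or unreliable fit; inactive = the rest.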
# Test: HepG2 hepatoma cell viability loss – plate reader, dry powder, cytotoxicity control, dose response (AID 651947)
# Settings: ATP luminescence (CellTiter-Glo), 48 h, active compounds read low; at 26 µM unless noted
row,Compound,max activity
1,[O-][n+]1ccccc1CSc1nnc(-c2ccccc2)o1,-47.8% [at 1.6 µM] (inactive)
2,Clc1cccc(-c2nnc(SCc3ccccc3)o2)c1,-48.3% [at 3 µM] (inactive)
3,c1ccc(Cn2cc(CSc3nnc(C4CCC4)o3)nn2)cc1,-18.3% [at 0.38 µM] (inactive)
4,Fc1cccc(-c2nnc(SCc3ccccn3)o2)c1,26.1% [at 12 µM] (inactive)
5,c1ccc(CSc2nnc(-c3ccc(-c4ccccc4)cc3)o2)cc1,15.5% (inactive)
6,c1ccc(CCc2nnc(SCc3ccccc3)o2)cc1,22.3% [at 3 µM] (inactive)
7,Cc1ccc(-c2nnc(SCc3ccccc3)o2)cc1,15.2% [at 3 µM] (inactive)
8,COc1cccc(-c2nnc(SCc3ccccn3)o2)c1,26.5% [at 1.6 µM] (inactive)
9,CS(=O)(=O)c1cccc(CSc2nnc(-c3ccccc3)o2)c1,-12.6% [at 0.38 µM] (inactive)
10,COCCSc1nnc(-c2ccccc2)o1,27.8% [at 0.195 µM] (inactive)
11,COc1ccc(CSc2nnc(-c3ccc(Cl)cc3)o2)nc1,20.3% [at 0.8 µM] (inactive)
12,FC(F)(F)Oc1ccccc1CSc1nnc(-c2ccccc2)o1,-50.7% [at 1.6 µM] (inactive)
13,c1ccc(-n2cc(CSc3nnc(C4CCCC4)o3)nn2)cc1,20.3% [at 0.38 µM] (inactive)
14,CSc1nnc(-c2ccccc2)o1,-44.9% [at 60 µM] (inactive)
15,CC(C)c1nnc(SCc2ccccc2)o1,28.6% [at 0.38 µM] (inactive)
